The list is not random: actives were taken first. Their share in the collection is about 5.7%.
FAS-TE inh = FAS thioesterase domain inhibitors, primary screen, biochemical, fluorescence intensity, uHTS; inhibition, % at 15 µM; hit rate 0.67% among 360,000; recombinant FAS-TE, OMFH fluorogenic substrate, fluorescence endpoint; AID 602261, 2012;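 active = compounds whose normalised, plate-corrected inhibition of enzyme fluorescence in the single-dose primary screen is 50% or more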;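 note: 0% = DMSO with enzyme and 100% = substrate without enzyme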
Myeloid diff MLP = induction of myeloid progenitor differentiation, primary screen, cell-based, flow cytometry, MLPCN library; hit rate 1% among 360,000; ER-HoxA9 myeloid progenitors, lysozyme-GFP differentiation; calls only at 10 µM; AID 624256, 2012;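 active = normalized GFP-positive differentiation at or above the plate's own cutoff, the solvent-only control mean plus 3 SD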;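 note: cells exposed to compound for four days before flow analysis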
MPTP inh = mitochondrial permeability transition pore inhibitors, primary screen, biochemical, isolated mouse mitochondria, absorbance. hit rate 1.4% among 360,000. inhibition, % at 10 µM. Ca2+ swelling absorbance, 30 min;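 active = inhibition of 50% or more, scaled per plate between neutral and stimulator controls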;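 note: 0% = DMSO wells given calcium and 100% = 1 mM EGTA wells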
rCAG RNA binder = binders of r(CAG) RNA repeats, primary screen, biochemical, fluorescence; r(CAG) RNA repeat, TO-PRO-1 dye displacement fluorescence; inhibition, % at 3 µM; hit rate 1.3% among 370,000; AID 651821, 2012;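 active = inhibition above the plate cutoff, the mean of all test compounds on that plate plus 3 SD, cut at about 35% in these data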;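 note: 0% = DMSO alone and 100% = 100 µM mitoxantrone as full dye displacement; higher means more dye released from RNA so lower well fluorescence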
NR3A LBD binder = binders of NR3A ligand-binding domain, primary screen, biophysical, differential scanning fluorimetry, uHTS; NR3A LBD differential scanning fluorimetry, Tm shift; 0% = protein alone, 100% = glycine-bound protein; Tm shift relative to glycine control, % at 25 µM; hit rate 2.5% among 340,000;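 active = melting temperature shift of at least 10% of the positive control shift, at one fixed dose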
* marks the source's active call; other numbers are inactive results; i = inactive; ? = inconclusive; · = no result shown; + = active, no number.

SMILES	FAS-TE inh	Myeloid diff MLP	MPTP inh	rCAG RNA binder	NR3A LBD binder
O=C(/C=C/c1ccccc1Cl)Nc1cccnc1	-2	i	0	-1	0
COC(=O)c1ccccc1NC(=O)CSc1nnc(C(CO)NC(=O)c2ccccc2Cl)n1C (stereo not given)	-6	i	-2	9	-1
O=C(/C=C/c1ccc(Cl)cc1)NC(=S)Nc1ccc(NC(=O)c2ccco2)cc1	-4	?	1	1	34*
CCOC(=O)C1CCCN(C(=O)c2cc(S(=O)(=O)N(C)C)ccc2N2CCCC2)C1 (stereo not given)	0	i	0	-6	11*
O=c1cc(-c2ccc(C3CCCCC3)cc2)[nH][nH]1	-6	i	0	16	-10
CCc1nc2ccc(C(=O)NCCCN3CCCC3=O)cn2c1N(CC)C(C)=O	-11	i	-2	1	·
CC(=O)Nc1ccc(Nc2ncnc3c2cnn3-c2ccccc2)cc1	2	i	0	2	19*
COc1ccc(NC(=O)CSc2nnc(-c3cccs3)n2N)c(OC)c1	-8	i	1	4	2
COc1cc(NC(=O)c2cccc(F)c2)ccc1NC(=O)c1cc2ccccc2o1	-2	i	1	3	36*
COc1cccc(/C=N/NC(=O)CN2CC(c3ccccc3)CC2=O)c1OC (stereo not given)	-9	i	0	-1	0
CC(C)C(NC(=O)COc1ccc2ccccc2c1)C(=O)N/N=C/C=C/c1ccccc1 (stereo not given)	-6	i	2	-2	-6
O=C(Nc1ccc(N2CCOCC2)c(Cl)c1)c1ccc(F)cc1	0	i	1	-5	-1
O=C(N/N=C/c1ccc(O)cc1)Nc1cccc2nsnc12	29	i	3	21	17*
O=C(C[n+]1cccc(C(=O)Nc2ccccc2)c1)c1ccc([N+](=O)[O-])cc1	-1	·	1	7	0

Compound activity deposited in PubChem by several laboratories.
